Only some compounds are listed: those with a hit (about 2.4% of all), similar ones and a draw of the others.
Cruzain Triton – qHTS Assay for Promiscuous and Specific Inhibitors of Cruzain (with detergent); purified cruzain, Z-FR-AMC fluorescence, 0.01% Triton; Potency, µM, inactives show max response, negative = inhibition, hits mostly inhibitors; 200,000 compounds, 0.43% hits; AID 1478, 2009;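 further: plate controls were neutral wells for no effect and buffer without enzyme for full effect; nearly all actives have a fitted effect of over 40% in size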
Target sequence (P25779 123-467 limits assumed): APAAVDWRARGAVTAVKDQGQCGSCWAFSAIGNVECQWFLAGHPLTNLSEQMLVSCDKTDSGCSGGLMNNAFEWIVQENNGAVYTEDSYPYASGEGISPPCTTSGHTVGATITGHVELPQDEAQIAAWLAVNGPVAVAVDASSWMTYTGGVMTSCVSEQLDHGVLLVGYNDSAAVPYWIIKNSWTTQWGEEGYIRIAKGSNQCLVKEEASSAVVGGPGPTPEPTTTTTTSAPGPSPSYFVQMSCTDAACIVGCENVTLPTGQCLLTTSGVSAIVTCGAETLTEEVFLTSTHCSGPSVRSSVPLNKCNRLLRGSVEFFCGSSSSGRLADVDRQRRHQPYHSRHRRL
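In this qHTS format, compounds are incubated with 1.5 nM cruzain for 15 min at room temperature before 2 uM Z-FR-AMC is added. Release of AMC is followed at 360/450 nm, and progress is taken as the 60 s fluorescence difference.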
Cruzain inh noDet – qHTS Assay for Promiscuous and Specific Inhibitors of Cruzain (without detergent); AID 1476, 2009; purified cruzain, Z-FR-AMC fluorescence, no detergent; 200,000 compounds, 2.3% hits; Cruzipain (Trypanosoma cruzi), P25779; Potency, µM, without a hit: max response, negative = inhibition, most hits filed as inhibitors;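 further: plate controls were enzyme without inhibitor for no effect and buffer without enzyme for full effect; nearly all actives have a fitted effect of over 40% in size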
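Detergent-free condition (0.00005% Triton X-100) in acetate buffer pH 5.5 with DTT. 1.5 nM enzyme and compound were pre-mixed 15 min, then 2 uM Z-FR-AMC substrate added; reaction progress from fluorescence change between first and third reads (60 s).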
* marks the source's active call; other numbers are inactive results. The call rests on the fitted dose curve; in most records, active means well fitted curve in the direction sought with a large enough effect; inconclusive means small, poorly fitted or top-dose-only effect, or another doubt; inactive means no such curve, though single readings can be large; an effect the other way counts as inactive or inconclusive. Potency means the concentration at half of the fitted maximal effect.

Cc1cc(NC(=O)CSc2nc3c([nH]c4ccccc43)c(=O)n2-c2ccccc2F)no1 was read as Cruzain Triton -4% and Cruzain inh noDet -18%.
`COc1cc(NC(=O)CSc2cc(=O)n(C)c3ccccc23)cc(OC)c1OC` gave Cruzain Triton 0% and Cruzain inh noDet -11%.
Screening COc1ccccc1/C=C/c1nc(C#N)c(NCCc2ccccc2)o1 returned Cruzain Triton -7% and Cruzain inh noDet 16µM*.
Screening Cc1ccccc1-c1cc(C(=O)Nc2nc3c(s2)CCCC3)c2ccccc2n1 returned Cruzain Triton -5% and Cruzain inh noDet inconclusive.
For COc1ccc(Cl)cc1Nc1nc(-c2sc(NC(=O)c3ccccc3)nc2C)cs1 the results were Cruzain Triton 2% and Cruzain inh noDet 6.3µM*.
For CCOC(=O)c1c(NC(=O)C2=C(C)NC(=S)NC2c2ccc(C)cc2)sc(C)c1C (stereo not given) the results were Cruzain Triton -8% and Cruzain inh noDet 20µM*.
Cc1cc(C(=O)CSc2nc3ccccc3n2CCC#N)c(C)n1Cc1cccs1 was read as Cruzain Triton 2% and Cruzain inh noDet 16µM*.
`Cn1cnc([N+](=O)[O-])c1Sc1nc(N)nc2c1ncn2[C@H]1C[C@H](O)[C@@H](CO)O1` gave Cruzain Triton 5% and Cruzain inh noDet 15%.
For Cc1nn(-c2nnc(NCc3ccccc3)nn2)c(C)c1Br the results were Cruzain Triton 13µM* and Cruzain inh noDet inconclusive.
For COCCn1c(-c2cc(OC)c(OC)c(OC)c2)nc2nc3ccccc3nc21 the results were Cruzain Triton 5% and Cruzain inh noDet -4%.
COc1ccc(CNC(=O)Cn2c(=O)c3cccn3c3cccnc32)cc1 was read as Cruzain Triton -5% and Cruzain inh noDet -16%.
For O=C(c1ccccc1)c1nc2ccccc2n(CCCn2c(=O)c(C(=O)c3ccccc3)nc3ccccc32)c1=O the results were Cruzain Triton -1% and Cruzain inh noDet 10µM*.
For Oc1ccccc1/C=N/Nc1ccnc(SCc2ccccc2)n1 the results were Cruzain Triton -6% and Cruzain inh noDet 20µM*.
`CCc1nnc(NC(=O)Nc2ccc(OC)cc2)s1` gave Cruzain Triton 2% and Cruzain inh noDet 9%.
For Cc1ccccc1N1CC(c2nc3ccccc3n2Cc2ccc(Br)cc2)CC1=O (stereo not given) the results were Cruzain Triton -3% and Cruzain inh noDet 5%.
For CCOC(=O)c1cc(-c2ccc(F)cc2)n(CCC(=O)Nc2nc3cc(C)c(C)cc3s2)c1C the results were Cruzain Triton -1% and Cruzain inh noDet -4%.
Screening COc1ccccc1NC(=O)COc1ccc(/C=N/NS(=O)(=O)c2ccc(C)cc2)cc1 returned Cruzain Triton -3% and Cruzain inh noDet -28%.
Screening CN(C)c1ccc(/C=N/N=C2/NC(=O)/C(=C/c3ccc([N+](=O)[O-])cc3)S2)cc1 returned Cruzain Triton -13% and Cruzain inh noDet 6.3µM*.
For CCc1ccc(OCCSc2nc(-c3cccc(C)c3)nc3cc(=O)[nH]n23)cc1 the results were Cruzain Triton 2% and Cruzain inh noDet -8%.
O=C(Nc1ccc(OCc2cc(=O)n3c4c(sc3n2)CCCC4)cc1)c1ccccc1 was read as Cruzain Triton 0% and Cruzain inh noDet 7%.
For O=C(CSc1nc2c(cnn2-c2ccc(F)cc2)c(=O)[nH]1)N1CCCCC1 the results were Cruzain Triton -2% and Cruzain inh noDet -13%.
CCOc1cc(C(=O)NCCc2csc(-c3ccc(C)cc3)n2)cc(OCC)c1OCC was read as Cruzain Triton -4% and Cruzain inh noDet -5%.
For O=[N+]([O-])c1cc(/C=N/N2CCN(C3c4ccccc4-c4ccccc43)CC2)ccc1Cl the results were Cruzain Triton 4% and Cruzain inh noDet 13µM*.
For COc1cccc([C@@H]2Oc3ccc(OC)cc3[C@H](O)[C@H]2O)c1 the results were Cruzain Triton -3% and Cruzain inh noDet 9%.
Screening CC1=C(C(=O)Nc2ccccc2C)C(c2cccs2)n2nc(SCc3ccccc3)nc2N1 (stereo not given) returned Cruzain Triton -1% and Cruzain inh noDet 25µM*.
For CCCCC/C=C\C[C@@H](O)/C=C/C=C\CCC(=O)O the results were Cruzain Triton 3% and Cruzain inh noDet -1%.
`CCO[P@]1(=O)OC[C@@H]2O[C@H](n3cnc4c(N)ncnc43)[C@H](O)[C@@H]2O1` gave Cruzain Triton 2% and Cruzain inh noDet -4%.
CCOC(=O)/C=c1\s/c(=C\c2ccc(C)cc2)c(=O)n1CC(=O)NCc1ccco1 was read as Cruzain Triton -1% and Cruzain inh noDet 16µM*.
`CCCCCCOC(=O)C(C#N)c1nc2ccccc2nc1N1CCCCC1` (stereo not given) gave Cruzain Triton -2% and Cruzain inh noDet 25µM*.
Screening O=C1c2ccccc2C(=O)N1SC1CCCCC1 returned Cruzain Triton 14µM* and Cruzain inh noDet 6.3µM*.
Screening Cc1cc(C)cc(NC(=O)CSc2nc3c([nH]c4ccccc43)c(=O)n2-c2ccc(F)cc2)c1 returned Cruzain Triton 2% and Cruzain inh noDet inconclusive.
CC(=O)c1ccc(S(=O)(=O)Nc2ccc(-c3cn4c(C)csc4n3)cc2)cc1 was read as Cruzain Triton -4% and Cruzain inh noDet 25µM*.
`CCn1c(=O)n(CC)c2cc(N3CCCCC3)c(NC(=O)Nc3ccccc3Cl)cc21` gave Cruzain Triton -6% and Cruzain inh noDet inconclusive.
For Cc1cccc(N=C2NN=C(c3ccc4c(c3)OCCO4)CS2)c1 the results were Cruzain Triton -7% and Cruzain inh noDet 16µM*.
For CCOc1cc(/C=N/NC(N)=O)cc(Br)c1OCc1ccccc1 the results were Cruzain Triton 4% and Cruzain inh noDet -3%.
`CCN(CC)c1ccc(NS(=O)(=O)c2ccc3c(c2)CCCN3C(C)=O)c(C)c1` gave Cruzain Triton -1% and Cruzain inh noDet -7%.
CCOC(=O)CCN(c1ccccc1)S(=O)(=O)c1cc(-c2cc(C)no2)ccc1C was read as Cruzain Triton -1% and Cruzain inh noDet inconclusive.
`COc1ccc(NC(=O)C2CCN(S(=O)(=O)c3ccc4[nH]c5c(c4c3)CCCCC5)CC2)cc1` gave Cruzain Triton 2% and Cruzain inh noDet -30%.
`COc1ccc(CCNC(=O)c2cc3c(=O)n4cccc(C)c4nc3n(Cc3ccncc3)c2=N)cc1` gave Cruzain Triton 1% and Cruzain inh noDet 13%.
O=C(NCCN1CCCCC1)c1ccc(Cn2c(SCc3ccccc3)nc3cccnc32)cc1 was read as Cruzain Triton 2% and Cruzain inh noDet 21%.
Screening Cc1ccccc1OCCn1cc(/C=C(\C#N)C(=O)NCc2ccco2)c2ccccc21 returned Cruzain Triton 1% and Cruzain inh noDet -15%.
CCC(C)c1ccccc1NC(=O)COC(=O)c1ccc(N2CCCC2)c([N+](=O)[O-])c1 (stereo not given) was read as Cruzain Triton 0% and Cruzain inh noDet -3%.
O=C(NCCc1ccccc1Cl)c1cc2ccccn2n1 was read as Cruzain Triton -5% and Cruzain inh noDet -27%.
Screening COc1ccc(-c2cc(C(C)=O)c(C)n2CCC(=O)Nc2ccc(C)c(Cl)c2)cc1 returned Cruzain Triton -7% and Cruzain inh noDet 5%.
